Data on seven compounds can be found in PubChem BioAssay (NCI).

The structures appear in SMILES notation. Compounds without any hit were thinned out: in the full panel of roughly 83,000, 20% have a hit.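 Cells were grown in 96-well plates and exposed to the test compound at a single concentration for 48 hours; results are reported as percent growth, with values below 10 considered active.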 Values without a mark were called inactive. Active and inactive are the calls of the source.

Test systems include RPMI-8226 leukemia; OVCAR-8 ovarian; OVCAR-5 ovarian; OVCAR-4 ovarian; SK-OV-3 ovarian; IGROV1 ovarian; OVCAR-3 ovarian; HS 578T breast; NCI/ADR-RES ovarian; T-47D breast; BT-549 breast; MDA-MB-435 melanoma; SW-620 colon; MCF7 breast; HCT-116 colon; HCC-2998 colon; KM12 colon.
Common to all, as to test: NCI-60 one-dose screen, 48 h (100 = growth as untreated, 0 = no growth, -100 = all killed)
Holding throughout (conditions): 10 µM unless noted

Turning to `CCCCCCCCCCCCCCCCCC(=O)Nc1ccc(O)cc1`, the growth in the test with RPMI-8226 leukemia is 77.8%; in the test on OVCAR-8 ovarian it was 91.3%; in the test with OVCAR-5 ovarian it was 117%; in the test with OVCAR-4 ovarian, 104%; with SK-OV-3 ovarian, 98.8%; in the test with IGROV1 ovarian it was 105%. The growth was 103% in the test on OVCAR-3 ovarian; 104% in the test on HS 578T breast; 95.4% with NCI/ADR-RES ovarian; 93.6% with T-47D breast; 62.8% with BT-549 breast; 107% in the test with MDA-MB-435 melanoma. Besides, the growth in the test with SW-620 colon was 98.6%; in the test with MCF7 breast it was 98.9%; in the test with HCT-116 colon, 106%; in the test with HCC-2998 colon, 120%; in the test with KM12 colon it was 100%.
With `Ic1ccc(SSc2ccc(I)cc2)cc1`, the growth with RPMI-8226 leukemia is 95.6%; in the test with OVCAR-8 ovarian, 92.6%; in the test with OVCAR-5 ovarian it was 114%; with OVCAR-4 ovarian, 99.7%; in the test on SK-OV-3 ovarian it was 113%; in the test with IGROV1 ovarian it was 82.4%. The growth in the test on OVCAR-3 ovarian was 102%; with HS 578T breast, 96.9%; in the test with NCI/ADR-RES ovarian, 101%; with T-47D breast, 79.7%; with BT-549 breast, 41.5%; in the test on MDA-MB-435 melanoma it was 100%. Moreover, the growth is 106% in the test with SW-620 colon; 92.4% in the test with MCF7 breast; 83.7% in the test with HCT-116 colon; 104% in the test on HCC-2998 colon; 82.2% in the test with KM12 colon.
Take `FC(F)(F)c1cccc(-c2[nH]ncc2-c2nnnn2-c2ccccc2)c1`: the growth is 29.6% with RPMI-8226 leukemia; 58.9% in the test on OVCAR-8 ovarian; 69.6% with OVCAR-5 ovarian; 66.4% in the test with OVCAR-4 ovarian; 55.4% with SK-OV-3 ovarian; 56.2% with IGROV1 ovarian. In addition, the growth was 48.4% in the test with OVCAR-3 ovarian; 43.6% in the test on HS 578T breast; 12.2% with NCI/ADR-RES ovarian; 44.9% in the test with T-47D breast; 42.8% in the test with BT-549 breast; -7.25% (active) in the test on MDA-MB-435 melanoma. Moreover, the growth with SW-620 colon was 16.5%; with MCF7 breast it was 24.1%; in the test with HCT-116 colon, 20.7%; with HCC-2998 colon it was 31.1%; in the test with KM12 colon, 23.9%.
For `CN(CCC#N)c1ccc(/C=C(\C#N)c2cccc(C(F)(F)F)c2)cc1`, the growth was 57.4% in the test on RPMI-8226 leukemia; 76.1% in the test on OVCAR-8 ovarian; 76.9% in the test on OVCAR-5 ovarian; 68.3% in the test with OVCAR-4 ovarian; 98.1% with SK-OV-3 ovarian; 65.7% with IGROV1 ovarian. Besides, the growth in the test with OVCAR-3 ovarian is 69.4%; in the test with HS 578T breast it was 89.2%; with NCI/ADR-RES ovarian it was 40.3%; with T-47D breast, 56.7%; in the test with BT-549 breast, 60.1%; with MDA-MB-435 melanoma, 1.34% (active). For the same compound, the growth in the test on SW-620 colon is 40.4%; in the test on HCT-116 colon, 57.6%; with HCC-2998 colon it was 78.5%; in the test on KM12 colon, 38.5%.
Regarding `CN1NC(c2ccccc2)NN(C)C1=O`, the growth with RPMI-8226 leukemia was 105%; in the test on OVCAR-8 ovarian, 103%; in the test on OVCAR-5 ovarian it was 109%; in the test on OVCAR-4 ovarian it was 101%; with SK-OV-3 ovarian it was 104%; with OVCAR-3 ovarian, 112%. Besides, the growth in the test on HS 578T breast is 113%; in the test with NCI/ADR-RES ovarian it was 101%; with T-47D breast, 95.7%; in the test with MDA-MB-435 melanoma, 102%; with SW-620 colon it was 91.1%; with MCF7 breast it was 96.3%. The growth in the test on HCT-116 colon is 101%; in the test on HCC-2998 colon, 103%; in the test on KM12 colon, 118%.
Consider `C/C=C(/C)C(=O)OC1C=C(CO)C(=O)C(OC(=O)/C(C)=C\C)C1C(C)C` (configuration not stated), for which the growth was -39.4% (active) with RPMI-8226 leukemia; -22.7% (active) in the test with OVCAR-8 ovarian; -76.6% (active) in the test on OVCAR-5 ovarian; -48.8% (active) in the test with OVCAR-4 ovarian; 16.4% in the test on SK-OV-3 ovarian; -77% (active) with IGROV1 ovarian. Further, the growth in the test with OVCAR-3 ovarian was -89.1% (active); in the test with HS 578T breast, 28.8%; in the test on NCI/ADR-RES ovarian, -6.28% (active); in the test with BT-549 breast, -32.7% (active); with MDA-MB-435 melanoma, -78.7% (active); with SW-620 colon, -59% (active). For the same compound, the growth in the test on MCF7 breast is -16.6% (active); in the test on HCT-116 colon, -76.1% (active); with HCC-2998 colon, -85.9% (active); with KM12 colon it was -41.3% (active).
In the case of `C/C=C(/C)C(=O)OC1C=C(CO)C(=O)C(OC(=O)C(C)(O)C(C)Cl)C1C(C)C` (configuration not stated), the growth in the test on RPMI-8226 leukemia was -33.5% (active); in the test with OVCAR-8 ovarian, 3.78% (active); in the test on OVCAR-5 ovarian it was -43.2% (active); with OVCAR-4 ovarian, 14.1%; in the test with SK-OV-3 ovarian it was 35.8%; in the test with IGROV1 ovarian, -29.7% (active). Besides, the growth in the test with HS 578T breast is 30.7%; in the test on NCI/ADR-RES ovarian, 9.46% (active); with BT-549 breast, -9.98% (active); in the test on MDA-MB-435 melanoma, -23.2% (active); in the test with MCF7 breast, 8.43% (active); with HCT-116 colon it was -56.5% (active). Moreover, the growth with HCC-2998 colon was -76.3% (active); with KM12 colon, -45.1% (active).
